The results in this text go back to PubChem BioAssay (EPA / NIEHS).

The target of assay [1] is Bile acid receptor (Homo sapiens) (UniProt Q96RI1). Description: ATG_IR1_CIS: Attagene CIS-FACTORIAL HepG2 Assay for human Nuclear Receptor Subfamily 1 Group H Member 4 (NR1H4), IR1 submotif (AID 2282946). Conditions: IR1 reporter transcription, actives raise or lower the signal. A digest of the protocol:
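Cells (human HepG2) carry transiently transfected cis-promoter reporter transcription units. Compounds are incubated 24 h, total RNA is reverse-transcribed and amplified, and labelled fragments are resolved by capillary electrophoresis. Curves use DMSO as baseline.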

A short description of assay [2]: ATG_GRE_CIS: Attagene CIS-FACTORIAL HepG2 Assay for human Glucocorticoid Response Elements (GRE) (AID 2282947). Conditions: HepG2 GRE cis-reporter, Attagene multiplex mRNA; actives raise or lower the signal. A digest of the protocol: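 Assay uses human hepatoma HepG2 cells transfected with cis-promoter reporter units, exposed 24 h. mRNA from reporters detected by RT-PCR plus capillary electrophoresis; DMSO serves as negative control and baseline.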

The nature of assay [3]: ATG_ISRE_CIS: Attagene CIS-FACTORIAL HepG2 Assay for human Interferon Regulatory Factor 1 (IRF1) binding to an Interferon-Stimulated Response Element (ISRE) (AID 2282948). Conditions: HepG2 ISRE cis-reporter (Attagene), mRNA transcription readout; actives raise or lower the signal. A digest of the protocol:
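Quantitation relies on labelled RT-PCR fragments separated by capillary electrophoresis. Human HepG2 cells bearing cis-promoter reporter constructs were treated 24 h; DMSO served as baseline for bidirectional fitting.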

The nature of assay [4]: ATG_M_32_CIS: Attagene CIS-FACTORIAL HepG2 Assay for M32 Transcription Factor (Internal Marker) (AID 2282949).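 Further: background control marker of the multiplexed CIS panel rather than a real target.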 The settings on record: HepG2 Attagene cis-factorial M32 reporter, mRNA; actives raise or lower the signal. In short, it runs like this: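 Internal background marker read-out: RT-PCR/capillary electrophoresis fluorescence of reporter transcripts from transiently transfected HepG2 cells after 24 h chemical exposure. Activity fitted bidirectionally relative to DMSO negative control.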

A short description of assay [5]: ATG_M_06_CIS: Attagene CIS-FACTORIAL HepG2 Assay for M06 Transcription Factor (Internal Marker) (AID 2282950). The settings on record: HepG2 Attagene CIS-FACTORIAL M06 internal marker reporter; actives raise or lower the signal. In short, it runs like this:
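Cells (HepG2, transiently carrying cis-driven reporter units) receive chemical for 24 h before RNA isolation. Reporter cDNA is PCR-amplified, FAM-labelled by primer extension, HpaI-digested and sized on a capillary analyser.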

Assay [6] deals with Hypoxia-inducible factor 1-alpha (Homo sapiens) (UniProt Q16665). The experiment in a line: ATG_HIF1a_CIS: Attagene CIS-FACTORIAL HepG2 Assay for human Hypoxia Inducible Factor 1 (HIF1A) (AID 2282951). Conditions: HepG2 Attagene cis-factorial HIF1a reporter transcription; actives raise or lower the signal. In short, it runs like this: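 Measures endogenous transcription-factor activity through cis-regulated reporter mRNA in HepG2. Cells dosed 24 h; transcripts quantified by RT-PCR with 6-FAM-labelled products separated by capillary electrophoresis; DMSO serves as negative control.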
Hypoxia-inducible factor 1-alpha (Homo sapiens), sequence (Q16665 whole entry, looked up): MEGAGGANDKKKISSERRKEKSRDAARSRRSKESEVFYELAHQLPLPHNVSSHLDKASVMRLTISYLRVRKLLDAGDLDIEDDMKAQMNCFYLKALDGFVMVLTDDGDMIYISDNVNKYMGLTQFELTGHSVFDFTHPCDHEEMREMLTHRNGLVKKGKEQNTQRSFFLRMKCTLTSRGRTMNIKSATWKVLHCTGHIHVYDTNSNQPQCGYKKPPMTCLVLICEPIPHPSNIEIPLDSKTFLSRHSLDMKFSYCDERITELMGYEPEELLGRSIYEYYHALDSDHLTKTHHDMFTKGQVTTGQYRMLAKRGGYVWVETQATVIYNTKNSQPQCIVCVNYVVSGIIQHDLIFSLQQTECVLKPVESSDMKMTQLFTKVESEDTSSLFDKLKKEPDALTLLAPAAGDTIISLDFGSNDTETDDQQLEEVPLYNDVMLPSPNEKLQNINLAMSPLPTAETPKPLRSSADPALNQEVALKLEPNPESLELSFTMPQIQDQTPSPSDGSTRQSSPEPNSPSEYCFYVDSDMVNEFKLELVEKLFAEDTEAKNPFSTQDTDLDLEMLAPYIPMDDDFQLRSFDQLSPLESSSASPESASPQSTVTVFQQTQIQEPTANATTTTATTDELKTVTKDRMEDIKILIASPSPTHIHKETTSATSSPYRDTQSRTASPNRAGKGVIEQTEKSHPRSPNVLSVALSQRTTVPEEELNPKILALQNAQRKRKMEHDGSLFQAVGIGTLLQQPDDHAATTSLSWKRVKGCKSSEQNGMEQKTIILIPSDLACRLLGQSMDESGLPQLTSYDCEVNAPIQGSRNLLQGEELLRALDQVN

For assay [7], the target named is Hepatocyte nuclear factor 6 (Homo sapiens) (UniProt Q9UBC0). The experiment in a line: ATG_HNF6_CIS: Attagene CIS-FACTORIAL HepG2 Assay for human Hepatocyte Nuclear Factor 6 (HNF6) (AID 2282952). Conditions: HepG2 Attagene cis-factorial HNF6 reporter transcription; actives raise or lower the signal. A digest of the protocol: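 Transiently transfected HepG2 cells expressing cis-regulated reporter transcription units were exposed to chemical for 24 h in a 24-well format. Reporter transcript abundance was determined by fluorescence capillary electrophoresis.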
Hepatocyte nuclear factor 6 (Homo sapiens), sequence (Q9UBC0 whole entry, looked up): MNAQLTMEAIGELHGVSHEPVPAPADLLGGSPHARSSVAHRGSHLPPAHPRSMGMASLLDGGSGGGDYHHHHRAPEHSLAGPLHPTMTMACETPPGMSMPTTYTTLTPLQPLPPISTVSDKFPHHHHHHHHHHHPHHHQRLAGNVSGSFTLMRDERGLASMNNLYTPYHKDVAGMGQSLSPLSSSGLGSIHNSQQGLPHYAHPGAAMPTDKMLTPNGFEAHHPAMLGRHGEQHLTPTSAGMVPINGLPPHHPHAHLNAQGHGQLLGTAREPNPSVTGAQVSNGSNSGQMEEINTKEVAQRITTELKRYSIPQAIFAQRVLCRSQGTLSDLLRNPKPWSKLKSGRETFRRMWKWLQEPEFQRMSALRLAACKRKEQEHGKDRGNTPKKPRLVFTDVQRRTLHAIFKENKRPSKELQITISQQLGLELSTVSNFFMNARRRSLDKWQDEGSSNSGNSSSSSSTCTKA

Assay [8] concerns the target Heat shock factor protein 1 (Homo sapiens) (UniProt Q00613). Description: ATG_HSE_CIS: Attagene CIS-FACTORIAL HepG2 Assay for human Heat Shock Transcription Factor 1 (HSE) (AID 2282953). The settings on record: HepG2 HSE cis-reporter, Attagene RNA transcription; actives raise or lower the signal. A digest of the protocol: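 Liver-derived HepG2 cells carry transiently introduced multiple reporter units governed by cis promoters. Reporter RNA measured 24 h post-dose through reverse transcription, PCR amplification, fluorescent labelling and capillary electrophoresis, normalised to DMSO.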

Assay [9] can be described thus: ATG_MRE_CIS: Attagene CIS-FACTORIAL HepG2 Assay for human Metal Responsive Element (MRE) (AID 2282954). The settings on record: HepG2 MRE cis-reporter transcription, Attagene multiplex; actives raise or lower the signal. In short, it runs like this: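 After a 24 h chemical exposure, transiently transfected HepG2 cells yield RNA whose reporter sequences are amplified, FAM-labelled and sized by capillary electrophoresis. Curves are fitted bidirectionally relative to DMSO.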

A short description of assay [10]: ATG_PBREM_CIS: Attagene CIS-FACTORIAL HepG2 Assay for human Phenobarbital-responsive Enhancer Module (PBREM) (AID 2282955). The settings on record: HepG2 PBREM cis-reporter, Attagene multiplexed transcription; actives raise or lower the signal. A digest of the protocol: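 Fluorescence of labelled reporter cDNA fragments, resolved by capillary electrophoresis, gives mRNA induction in transfected HepG2 cells treated for 24 h; DMSO serves as negative control and baseline.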

In assay [11] the target is Paired box protein Pax-6 (Homo sapiens) (UniProt P26367). Description: ATG_Pax6_CIS: Attagene CIS-FACTORIAL HepG2 Assay for human Paired Box 6 (PAX6) (AID 2282956). Conditions: HepG2 CIS-FACTORIAL PAX6 reporter transcription, RNA readout; actives raise or lower the signal. In short, it runs like this:
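After twenty-four hours of chemical exposure, transfected HepG2 cells are harvested for RNA. Cis-promoter reporter transcripts are amplified, fluorescently labelled and sized by capillary electrophoresis, with gain and loss of signal scored against DMSO.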

The nature of assay [12]: ATG_PXRE_CIS: Attagene CIS-FACTORIAL HepG2 Assay for human Pregnane X Receptor Element (PXRE) (AID 2282957). Conditions: HepG2 Attagene CIS-FACTORIAL PXRE reporter, mRNA; actives raise or lower the signal. In short, it runs like this:
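Cis-element reporter mRNA in human hepatoma HepG2 cells is measured 24 h post-dosing by RT-PCR, primer-extension labeling and capillary electrophoresis; gain or loss of signal is fitted relative to DMSO.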

Assay [13] can be described thus: ATG_PPRE_CIS: Attagene CIS-FACTORIAL HepG2 Assay for human Peroxisome Proliferator-activated Response Element (PPRE) (AID 2282958). Conditions: HepG2 PPRE cis-element reporter, Attagene transcription factor profiling; actives raise or lower the signal. A digest of the protocol: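 Cells are first transfected transiently with the multiplexed reporter library, then dosed for 24 h. Total RNA is reverse-transcribed, amplified, fluorescently end-labeled and HpaI-cut before capillary electrophoresis; activity is fitted bidirectionally against DMSO controls.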

The nature of assay [14]: ATG_Sox_CIS: Attagene CIS-FACTORIAL HepG2 Assay for human SRY-box transcription factor (SOX) (AID 2282960). The settings on record: HepG2 Attagene cis-factorial SOX reporter, mRNA; actives raise or lower the signal. A digest of the protocol:
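Transient MRTU transfection of HepG2; 24 h compound incubation; TriZol RNA, oligo(dT) RT, PCR, 6-FAM primer extension, HpaI cut, CE. Bidirectional fit, DMSO = baseline.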

In assay [15] the target is Transcription factor Sp1 (Homo sapiens) (UniProt P08047). The experiment in a line: ATG_Sp1_CIS: Attagene CIS-FACTORIAL HepG2 Assay for human Specificity Protein 1 (Sp1) (AID 2282961). The settings on record: HepG2 Sp1 cis-reporter transcription, actives raise or lower the signal. A digest of the protocol: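 Endogenous Sp1 activity was gauged in human liver HepG2 cells bearing transfected reporter units under a cis-regulating promoter. After 24 h dosing, reporter mRNA was quantified by RT-PCR with capillary electrophoresis, and activity fitted bidirectionally versus DMSO.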
Transcription factor Sp1 (Homo sapiens), sequence (P08047 whole entry, looked up): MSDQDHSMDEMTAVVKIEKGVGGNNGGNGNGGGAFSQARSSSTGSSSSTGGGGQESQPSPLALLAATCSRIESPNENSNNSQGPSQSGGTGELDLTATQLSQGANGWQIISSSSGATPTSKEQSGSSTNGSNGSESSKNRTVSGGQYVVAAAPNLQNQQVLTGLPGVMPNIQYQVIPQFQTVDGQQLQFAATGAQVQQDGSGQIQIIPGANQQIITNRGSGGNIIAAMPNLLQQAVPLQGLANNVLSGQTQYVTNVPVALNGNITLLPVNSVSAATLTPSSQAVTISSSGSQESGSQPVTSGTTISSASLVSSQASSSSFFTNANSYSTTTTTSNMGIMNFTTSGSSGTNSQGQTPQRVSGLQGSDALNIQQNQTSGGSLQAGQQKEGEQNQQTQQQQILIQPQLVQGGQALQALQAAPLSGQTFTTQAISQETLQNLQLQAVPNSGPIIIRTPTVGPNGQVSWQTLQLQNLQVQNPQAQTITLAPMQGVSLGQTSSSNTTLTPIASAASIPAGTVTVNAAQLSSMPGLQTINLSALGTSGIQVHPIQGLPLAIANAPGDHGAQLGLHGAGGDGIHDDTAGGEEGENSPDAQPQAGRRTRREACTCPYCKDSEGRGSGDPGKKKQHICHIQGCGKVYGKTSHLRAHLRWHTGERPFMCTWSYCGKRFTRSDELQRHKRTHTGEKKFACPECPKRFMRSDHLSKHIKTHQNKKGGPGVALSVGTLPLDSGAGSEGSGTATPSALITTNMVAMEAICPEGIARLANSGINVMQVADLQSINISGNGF

Assay [16] can be described thus: ATG_SREBP_CIS: Attagene CIS-FACTORIAL HepG2 Assay for human Sterol Regulatory Element Binding (SREBP) (AID 2282962). Conditions: HepG2 Attagene cis-factorial SREBP reporter, mRNA; actives raise or lower the signal. A digest of the protocol: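 Twenty-four hours after chemical dosing of transfected HepG2 cultures, reporter RNA was converted to cDNA, amplified, end-labelled with 6-FAM and resolved by capillary electrophoresis. Responses were fitted relative to DMSO.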

Assay [17] is described as follows: ATG_TA_CIS: Attagene CIS-FACTORIAL HepG2 Assay for human TA Basal Promoter (AID 2282964). The settings on record: HepG2 Attagene CIS-factorial TA basal promoter reporter; actives raise or lower the signal. In short, it runs like this:
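Background internal-marker endpoint from a 52-component HepG2 cis-reporter panel. Cells treated 24 h; reporter transcripts quantified via RT-PCR and CE fluorescence against DMSO baseline.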

The nature of assay [18]: ATG_TCF_b_cat_CIS: Attagene CIS-FACTORIAL HepG2 Assay for human T-Cell-Factor with beta-catenin (TCF/b-cat) (AID 2282965). Conditions: HepG2 TCF/beta-catenin cis-reporter transcription, actives raise or lower the signal. In short, it runs like this:
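Endogenous transcription factor activity is captured through cis-promoter reporter constructs transiently introduced into human HepG2 liver cells. Induced reporter mRNA is measured after 24 h and fitted bidirectionally relative to DMSO.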

Assay [19] concerns the target Signal transducer and activator of transcription 3 (Homo sapiens) (UniProt P40763). The experiment in a line: ATG_STAT3_CIS: Attagene CIS-FACTORIAL HepG2 Assay for human Signal Transducer and Activator of Transcription 3 (STAT3) (AID 2282963). Conditions: HepG2, Attagene cis-factorial STAT3 reporter transcription; actives raise or lower the signal. In short, it runs like this:
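After a 24 h compound incubation, total RNA from MRTU-transfected HepG2 cells was converted to cDNA and reporter sequences PCR-amplified, labelled and profiled by capillary electrophoresis. Gain and loss of signal were referenced to DMSO.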

Assay [20] is described as follows: ATG_RORE_CIS: Attagene CIS-FACTORIAL HepG2 Assay for human RAR-related Orphan Receptor Element (RORE) (AID 2282959). The settings on record: HepG2 Attagene cis-factorial RORE reporter, mRNA; actives raise or lower the signal. In short, it runs like this:
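Cells were HepG2 carrying transfected cis-regulated reporter constructs, dosed for 24 hours. Total RNA was reverse-transcribed and reporter cDNA amplified, fluorescently labeled and sized by capillary electrophoresis. Activity was fitted bidirectionally relative to DMSO.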

Activity calls are given as the source filed them. How the source made its calls: active means hit-call score of the fitted dose curve at least 0.9, where 1 is the maximum; inactive means score below 0.9.

Paired box protein Pax-6 (Homo sapiens), sequence (P26367 whole entry, looked up): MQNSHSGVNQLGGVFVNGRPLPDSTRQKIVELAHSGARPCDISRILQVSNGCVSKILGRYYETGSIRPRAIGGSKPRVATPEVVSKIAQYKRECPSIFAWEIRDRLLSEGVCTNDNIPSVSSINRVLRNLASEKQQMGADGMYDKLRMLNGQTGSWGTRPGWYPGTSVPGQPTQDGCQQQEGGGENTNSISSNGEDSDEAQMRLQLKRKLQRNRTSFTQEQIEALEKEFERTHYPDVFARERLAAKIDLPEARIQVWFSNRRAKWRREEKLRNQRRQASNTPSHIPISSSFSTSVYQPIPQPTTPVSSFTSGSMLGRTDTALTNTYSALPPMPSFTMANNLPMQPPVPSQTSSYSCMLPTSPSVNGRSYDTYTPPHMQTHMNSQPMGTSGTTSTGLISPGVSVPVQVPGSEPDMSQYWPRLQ
Heat shock factor protein 1 (Homo sapiens), sequence (Q00613 whole entry, looked up): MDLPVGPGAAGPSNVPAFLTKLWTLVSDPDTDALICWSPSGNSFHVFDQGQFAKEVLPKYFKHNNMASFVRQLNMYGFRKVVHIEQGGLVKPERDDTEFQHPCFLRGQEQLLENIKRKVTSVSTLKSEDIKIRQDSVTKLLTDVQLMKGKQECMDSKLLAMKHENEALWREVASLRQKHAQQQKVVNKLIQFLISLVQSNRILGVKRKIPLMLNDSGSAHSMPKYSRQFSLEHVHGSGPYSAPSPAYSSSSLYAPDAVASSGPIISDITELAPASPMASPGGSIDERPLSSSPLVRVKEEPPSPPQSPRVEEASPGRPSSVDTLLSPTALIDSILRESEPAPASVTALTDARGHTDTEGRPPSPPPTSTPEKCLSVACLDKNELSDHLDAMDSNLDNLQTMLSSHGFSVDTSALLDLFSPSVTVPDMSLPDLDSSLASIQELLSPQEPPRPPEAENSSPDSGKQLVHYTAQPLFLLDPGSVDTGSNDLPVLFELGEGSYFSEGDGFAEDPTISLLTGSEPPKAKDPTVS
Signal transducer and activator of transcription 3 (Homo sapiens), sequence (P40763 whole entry, looked up): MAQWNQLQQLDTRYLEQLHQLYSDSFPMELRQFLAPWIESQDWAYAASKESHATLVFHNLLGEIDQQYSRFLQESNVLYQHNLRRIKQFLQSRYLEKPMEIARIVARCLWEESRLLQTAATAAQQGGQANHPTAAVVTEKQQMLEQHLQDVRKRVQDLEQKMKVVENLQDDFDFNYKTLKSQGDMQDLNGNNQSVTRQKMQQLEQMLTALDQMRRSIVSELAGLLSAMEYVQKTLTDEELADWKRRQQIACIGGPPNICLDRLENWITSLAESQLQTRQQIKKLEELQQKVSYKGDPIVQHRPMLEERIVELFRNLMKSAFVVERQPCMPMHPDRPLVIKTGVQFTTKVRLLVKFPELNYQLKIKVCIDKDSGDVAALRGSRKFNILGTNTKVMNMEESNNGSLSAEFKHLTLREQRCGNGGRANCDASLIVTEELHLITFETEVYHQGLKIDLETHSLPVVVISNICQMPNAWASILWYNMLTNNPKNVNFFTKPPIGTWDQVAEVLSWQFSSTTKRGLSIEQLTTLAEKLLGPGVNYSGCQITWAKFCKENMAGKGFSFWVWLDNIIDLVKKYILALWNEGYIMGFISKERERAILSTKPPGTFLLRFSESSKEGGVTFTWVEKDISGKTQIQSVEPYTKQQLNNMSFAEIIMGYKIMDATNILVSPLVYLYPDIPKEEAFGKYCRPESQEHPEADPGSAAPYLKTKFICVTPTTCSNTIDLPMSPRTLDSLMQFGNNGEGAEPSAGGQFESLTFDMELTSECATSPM
Bile acid receptor (Homo sapiens), sequence (Q96RI1 whole entry, looked up, the tested form may be a part): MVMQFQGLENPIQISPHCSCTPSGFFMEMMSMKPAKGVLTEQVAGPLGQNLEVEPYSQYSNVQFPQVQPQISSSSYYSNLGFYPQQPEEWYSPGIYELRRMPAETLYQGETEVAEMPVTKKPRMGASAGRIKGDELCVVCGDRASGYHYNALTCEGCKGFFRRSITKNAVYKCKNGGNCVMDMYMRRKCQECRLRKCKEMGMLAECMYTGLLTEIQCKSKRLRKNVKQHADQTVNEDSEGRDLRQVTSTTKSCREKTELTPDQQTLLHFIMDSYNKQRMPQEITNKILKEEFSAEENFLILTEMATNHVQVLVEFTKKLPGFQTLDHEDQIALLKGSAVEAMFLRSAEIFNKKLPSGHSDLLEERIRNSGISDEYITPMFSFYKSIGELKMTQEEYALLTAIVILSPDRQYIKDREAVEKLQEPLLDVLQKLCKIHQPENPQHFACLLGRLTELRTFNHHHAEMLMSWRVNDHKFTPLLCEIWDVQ

Regarding `O=C(O)C[C@H](O)C[C@H](O)/C=C/c1c(C2CC2)nc2ccccc2c1-c1ccc(F)cc1`, the call in assay [1], in [2], in [3], in [4], in assay [5] and in assay [6] was inactive. Also, the result in assay [7], in assay [8], in assay [9], in assay [10], in assay [11] and in assay [13] was inactive. For the same compound, the compound was called inactive in assay [14], in [15], in assay [17] and in [18]. Also, the AC50 (in general, the concentration giving half of the maximal activity seen) in [12] was 4.9 µM (active); in [16] it was 0.0712 µM (active).

As for `O=S(=O)(O)c1ccc(O)c2ncccc12`, the call in assay [1], in [2], in assay [3], in assay [4], in assay [5] and in assay [6] was inactive. Also, the outcome in assay [7], in [8], in [9], in [10], in [11] and in assay [12] was inactive. For the same compound, the compound was classed as inactive in [14], in [15], in assay [16], in assay [19], in [17] and in assay [18].

On to `CC(C)(C)C(=O)c1ccccc1`, for which the outcome in assay [1], in assay [2], in [3], in [4], in [5] and in assay [6] was inactive. Moreover, the call in [7], in assay [8], in [9], in assay [10], in assay [20] and in assay [14] was inactive. For the same compound, the compound was classed as inactive in assay [15], in assay [16], in assay [19], in assay [17] and in assay [18]. The AC50 in [12] is 53 µM (active).

`c1cc(C(c2ccc(OCC3CO3)cc2)c2ccc(OCC3CO3)cc2)ccc1OCC1CO1` (configuration not stated): the compound was classed as inactive in assay [1], in assay [2], in assay [4], in assay [5], in [12] and in [20]. In addition, the AC50 in assay [3] is 14.7 µM (active); in assay [6], 56.4 µM (active); in assay [7], 25.3 µM (active); in assay [8] it was 12.5 µM (active); in assay [9], 13.4 µM (active); in assay [11], 9.85 µM (active). For the same compound, the AC50 in assay [13] was 100 µM (active); in assay [14], 9.7 µM (active); in assay [15], 100 µM (active); in assay [16], 26.3 µM (active); in assay [19], 66.3 µM (active); in [18], 8.93 µM (active).
